Screens (PubChem BioAssay)
Rows were chosen to be rich in hits. Some 20% of all compounds tested hit in one or more screens of this group.
Pf growth 48h – Primary qHTS for delayed death inhibitors of the malarial parasite plastid, 48 hour incubation; P. falciparum luciferase growth in erythrocytes, 48 h; Potency, µM (series often up to 28.7 µM), usual class: inhibitors; 310,000 tested, 5.9% active; AID 504832, 2011
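Luminescence readout; reporter = integrated firefly luciferase in P. falciparum. RBC culture at 2% hematocrit, 0.1% parasitemia final, 37 C/5% CO2; decreased signal taken as growth inhibition.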
Pf growth 96h – Primary qHTS for delayed death inhibitors of the malarial parasite plastid, 96 hour incubation; 320,000 tested, 6.9% active; Potency, µM (titrated, usually from 28.7 µM), usual class: inhibitors; P. falciparum luciferase reporter growth, 96 h
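Two parasite generations (96 h, 37 C, 5% CO2) of compound exposure in infected erythrocytes (0.05% parasitemia, 2% hematocrit). Luciferase-reporter P. falciparum; decreased luminescence indicates inhibited growth, aimed at apicoplast-acting delayed death.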
HCMV antiviral – qHTS Assay for inhibitors of the human cytomegalovirus (HCMV); activity change, negative = inhibition, % at 57.5 µM; HFF cells, HCMV-luciferase reporter, 72 h; hits give low values; 410,000 tested, 4.5% active; in the data active = activity change below about -60%; inconclusive = no clear call, values can overlap the other calls; inactive = above about -39%
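Two compound doses tested in HFFs infected with HCMV-luciferase, MOI 1 PFU/cell, 72 h at 37C. Lysate luminescence read with OneGlo; data normalized against buffer-only and 10uM Salinomycin inhibitor controls.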
Cycloheximide cs – Cycloheximide Counterscreen for Small Molecule Inhibitors of Shiga Toxin; cell reporter, cycloheximide protein synthesis inhibition counterscreen; max response, %; 300,000 tested, 12% active; AID 2314, 2010; in the data active = max response mostly above about 13%, no sharp cut-off; inactive = mostly below about 14%; also: read at 38.3 µM for the half of the compounds with a filed dose
Shiga toxin inh – A qHTS for Small Molecule Inhibitors of Shiga Toxin; Vero cells, Shiga toxin protein synthesis inhibition reporter; inhibition, % at 38.7 µM; 290,000 tested, 9.2% active; in the data active = inhibition mostly above about 28%, no sharp cut-off; inactive = mostly below about 43%
Of the large screens only hits and unclear results are named; the others gave an inactive call; ! = a repeat was not active. Unless noted, calls follow the shape of the dose curve; as a rule, active = well fitted inhibition curve with a large enough effect; inconclusive = small, poorly fitted or top-dose-only effect, or another doubt; inactive = no such curve, though single readings can be large or run the other way.

CCOc1ccc(NC(=O)c2ccc3c(=O)n4c(nc3c2)CCCCC4)cc1	Pf growth 48h inconclusive, HCMV antiviral -63.1!
CCOc1ccc2[nH]cc(-c3csc(N)n3)c2c1	Pf growth 48h 12µM, Pf growth 96h inconclusive
CC1CCN(c2ccc(NC(=O)c3cccnc3Cl)cc2)CC1	Pf growth 96h 10µM
O=C(O)c1ccc(Cl)c(S(=O)(=O)Nc2ccc(OCc3ccccc3)cc2)c1	Cycloheximide cs 23.4, Shiga toxin inh 61.9
COc1ccc(Nc2nccc3c2nnn3C)cc1	Cycloheximide cs 45.4, Shiga toxin inh 96.8
CCOC(=O)C1CCCN(c2nc3c(S(=O)(=O)c4ccc(Br)cc4)nnn3c3ccsc23)C1 (centres undefined)	none (no result: Pf growth 48h, Pf growth 96h, Cycloheximide cs, Shiga toxin inh)
Cc1nnc(SCC(=O)c2c(N)n(Cc3ccccc3)c(=O)n(C)c2=O)n1C	Pf growth 48h inconclusive, Pf growth 96h inconclusive
COc1cc(Br)cc(CN2CCN(C=O)CC2)c1O	Pf growth 96h inconclusive
COc1ccc(N2CCN(S(=O)(=O)c3ccc4c(c3)CCCC4)CC2)c([N+](=O)[O-])c1	HCMV antiviral -86.0
CC(=O)c1sc(NC(=O)CCc2ccccc2)nc1C	none (no result: Pf growth 48h, Pf growth 96h, Cycloheximide cs, Shiga toxin inh)
Cc1ccc(-c2cc(C(=O)NCc3ccccn3)no2)cc1	Cycloheximide cs 45, Shiga toxin inh 85
Cc1c(N=C2N=C(NC(=O)c3cccs3)c3ccccc32)c(=O)n(-c2ccccc2)n1C	none
O=C(CN1C(=O)S/C(=C\c2ccccc2)C1=O)NNC(=O)c1ccccc1O	none
O=C(NCCN1CCOCC1)N1CCOCC1	none
COc1ccc(NC(=S)NC2CC3CCCC(C2)N3C2CC2)cc1 (centres undefined)	HCMV antiviral inconclusive
O=C(c1ccc(S(=O)(=O)Nc2ccc(F)cc2)cc1)N1CCN(c2ccccn2)CC1	Pf growth 48h inconclusive, Pf growth 96h inconclusive, HCMV antiviral -80.4
Cc1cccc(C)c1NC(=O)C1(C)CCc2nc3ccccc3n21 (centres undefined)	none (no result: Pf growth 48h, Pf growth 96h, Cycloheximide cs, Shiga toxin inh)
COc1ccc(/C=c2\sc3nc(=O)c(C)nn3c2=O)c(OC)c1	HCMV antiviral -62
COc1ccc(OCCC(=O)Nc2cc3c(cc2C(=O)O)OCCCO3)cc1	Pf growth 48h inconclusive (no result: Cycloheximide cs, Shiga toxin inh)
Cc1ccc(C=C2C=C(c3ccccc3)OC2=O)cc1	none (no result: Pf growth 48h, Pf growth 96h, Cycloheximide cs, Shiga toxin inh)
COc1ccc(C(=O)CSc2nc3cccnc3n2C)cc1	Pf growth 96h 3.7µM, HCMV antiviral inconclusive
CN(C)C1=NC[C@H](Cc2ccccc2)N1CCCC1CCCC1	Pf growth 48h 9.3µM, Pf growth 96h inconclusive (no result: Cycloheximide cs, Shiga toxin inh)
COc1ccc(-n2nnnc2SCC(=O)Nc2cccc(C)n2)cc1OC	Pf growth 96h inconclusive
CSc1cccc(NS(=O)(=O)c2cc(Br)cnc2N)c1	HCMV antiviral inconclusive
O=C(NCCc1ccccc1)c1ccc(CSc2nc3ccncc3n2Cc2ccccc2F)cc1	none (no result: Pf growth 48h, Pf growth 96h, Cycloheximide cs, Shiga toxin inh)
COc1ccc(C2CC(c3ccccc3)Oc3cc4c(cc32)OCO4)cc1 (centres undefined)	none (no result: Pf growth 48h, Pf growth 96h, HCMV antiviral)
CCOC1=C2CN(S(=O)(=O)c3ccc(C)cc3)[C@H](c3cccc(Cl)c3)C[C@@H]2N(S(=O)(=O)c2ccccc2[N+](=O)[O-])[C@H](c2ccccc2)C1	none (no result: Pf growth 48h, Pf growth 96h, Cycloheximide cs, Shiga toxin inh)
COc1ccc(CCN(C)C2CCCN(C(=O)CCSC)C2)cc1OC (centres undefined)	Pf growth 96h inconclusive
O=C(CSc1nnc(COc2cccc3cccnc23)o1)c1ccc(F)cc1	Pf growth 48h inconclusive
O=C(Nc1ccccc1-c1ccccc1)c1ccccc1	Pf growth 96h inconclusive
CCCN(Cc1nnc(-c2ccccc2Cl)o1)C(=O)c1oc2ccccc2c1C	Pf growth 48h 9.28µM, Pf growth 96h 9.28µM (no result: Cycloheximide cs, Shiga toxin inh)
CCOC(=O)N1CCC(=NNC(=O)c2ccccc2F)CC1	Cycloheximide cs 49.0, Shiga toxin inh 25.3
C/C(=N\NC(=O)C1(C)CC1(Br)Br)c1ccc(NC(=O)c2ccc(C)o2)cc1 (centres undefined)	Pf growth 48h inconclusive, Pf growth 96h 9.3µM, HCMV antiviral inconclusive, Cycloheximide cs 24, Shiga toxin inh 54
CCOc1cc(C(=O)N/N=C/c2ccoc2)cc(OCC)c1OCC	Pf growth 96h inconclusive, HCMV antiviral -88
O=[N+]([O-])c1ccc(Oc2ccc(-c3cnc4ccccc4n3)cc2[N+](=O)[O-])cc1	Cycloheximide cs 21.0, Shiga toxin inh 39.9
C=CCn1c(SCC(=O)Nc2ccc(-c3nc4ccc(C)cc4s3)cc2)nnc1-c1ccccc1	Cycloheximide cs 42.0, Shiga toxin inh 84.1
COc1ccccc1NC(=O)C1CCCN(c2nnc(C)c3c(C)n(-c4ccccc4)nc23)C1 (centres undefined)	none (no result: Pf growth 48h, Pf growth 96h, Cycloheximide cs, Shiga toxin inh)
COc1ccc(N=C2NC(=O)/C(=C/c3ccc(O)c(OC)c3)S2)cc1	Pf growth 96h inconclusive, HCMV antiviral -64
Cc1nc(SCC(=O)NCc2ccco2)c2c3c(sc2n1)CCCC3	Pf growth 96h inconclusive, Cycloheximide cs 24, Shiga toxin inh 43 (no result: Pf growth 48h)
